# Experimental data taken from PubChem BioAssay.
# Calls of active or inactive are those of the source.
# Assays:
# [1] = system: Plasmodium falciparum Sir2 (PF13_0152, Sir2A); test: Plasmodium falciparum Sir2A binding compounds – biochemical, small-molecule microarray, 635 nm fluorescence, primary screen (AID 1098); conditions: fluorescence 635 nm, higher = more signal;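 further: score merges spot fluorescence intensity with its signal-to-noise ratio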
# [2] = probe aDKK1 binding to arrayed compounds – biochemical, biotinylated probe, 635/667 nm fluorescence, primary screen (AID 1099); conditions: small-molecule microarray, higher = more signal;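 further: score merges 667nm spot fluorescence with signal to noise across triplicate slides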
# [3] = probe aCHRDL2 binding to arrayed compounds – biochemical, biotinylated probe, 635/667 nm fluorescence, primary screen (AID 1100); conditions: small-molecule microarray, higher = more signal
# [4] = change in splice reporter luminescence, either direction, cell-based, HEK293, spliceosome inhibition project, primary screen (AID 1101); conditions: HEK293 splicing luciferase reporter, 24 h, higher = more signal, called active from +8 up or from −8 down;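 further: HEK293 cells carrying a splicing-competent luciferase reporter gene; test concentration not given here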
# [5] = biological target: Fibroblast growth factor 10 (Homo sapiens) (UniProt O15520); test: compounds binding fibroblast growth factor 10 – biochemical, small-molecule microarray, 635 nm fluorescence, primary screen (AID 1102); conditions: FGF10 binding, fluorescence 635 nm, higher = more signal
# [6] = system: glycogen synthase kinase-3 (GSK3A per assay name; protocol says GSK3B); test: compounds binding glycogen synthase kinase-3 – biochemical, small-molecule microarray, 635 nm fluorescence, GSK3A, primary screen (AID 1103); conditions: fluorescence 635 nm, higher = more signal; further: the record names both GSK3A and GSK3B
# [7] = biological target: Epidermal growth factor receptor (Homo sapiens) (UniProt P00533); test: compounds binding epidermal growth factor receptor – biochemical, small-molecule microarray, 635 nm fluorescence, primary screen (AID 1104); conditions: EGFR binding, higher = more signal;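 further: score merges 667 nm emission intensity with spot signal to noise over triplicate slides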
# [8] = biological target: Follistatin-related protein 3 (Homo sapiens) (UniProt O95633); test: compounds binding follistatin-related protein 3 – biochemical, small-molecule microarray, 635 nm fluorescence, primary screen (AID 1105); conditions: FSTL3 binding, higher = more signal;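 further: score merges emission near 667 nm and signal to noise per printed spot across three slides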
# [9] = biological target: Dickkopf-related protein 1 (Homo sapiens) (UniProt O94907); test: small molecules binding DKK1 protein – biochemical, small-molecule microarray, 635 nm fluorescence scan, primary screen (AID 1106); conditions: higher = more signal;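 further: score merges emission near 667 nm with signal to noise over three replicate slides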
# [10] = system: Inhibin beta A chain (activin A); test: small molecules binding activin A – biochemical, small-molecule microarray, 635 nm fluorescence scan, primary screen (AID 1107); conditions: INHBA, higher = more signal;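 further: mouse activin A protein probed at 4.33 µg/mL on printed slides; score merges bound-protein fluorescence near 667 nm with spot signal-to-noise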
# [11] = system: Human papillomavirus type 1a protein E7 (residues 44-93); test: small molecules binding HPV E7 44-93 – biochemical, small-molecule microarray, residues 44-93, 635 nm fluorescence, primary screen (AID 1108); conditions: fluorescence 635 nm, higher = more signal;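 further: E7 fragment applied at 1 µg/mL in TBST for 1 h at 4 C; score combines spot fluorescence with its signal to noise ratio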
# [12] = hepatitis C replication reporter changes, two-sided – Huh7 cells, luciferase reporter, HCV replication inhibitor project, primary screen (AID 1109); conditions: Huh7 HCV replicon luciferase reporter, 48 h; higher = more signal;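 further: huh7 hepatoma cells harbouring a luciferase neomycin HCV replicon reporter; luciferase luminescence as measure of HCV replicon replication; test concentration not given here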
# [13] = biological target: Left-right determination factor 2 (Homo sapiens) (UniProt O00292); test: small molecules binding LEFTY2 protein – biochemical, small-molecule microarray, 635 nm fluorescence scan, primary screen (AID 1110); conditions: higher = more signal
# [14] = biological target: Calmodulin-1 (Homo sapiens) (UniProt P0DP23); test: small molecules binding calmodulin-1 with EGTA – biochemical, small-molecule microarray, Cy5-labelled CALM1, profiling panel (AID 1111); conditions: Cy5-CALM1 binding fluorescence, higher = more signal;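 further: labelled calmodulin applied in Tris saline Tween buffer holding calcium plus EGTA and DTT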
# [15] = biological target: Calmodulin-1 (Homo sapiens) (UniProt P0DP23); test: small molecules binding Ca-loaded calmodulin-1 – biochemical, small-molecule microarray, Cy5-labelled CALM1, plus calcium, artefact control for SMM control-protein annotation, profiling panel (AID 1112); conditions: Cy5-CALM1 binding fluorescence, higher = more signal;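 further: score merges spot fluorescence with signal to noise from triplicate slides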
# [16] = probe aWnt5a binding to arrayed compounds – biochemical, biotinylated probe, 635/667 nm fluorescence, primary screen (AID 1113); conditions: small-molecule microarray, higher = more signal;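 further: score merges 667 nm fluorescence intensity with signal-to-noise per printed feature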
# [17] = probe aShh binding to arrayed compounds – biochemical, biotinylated probe, 635/667 nm fluorescence, primary screen (AID 1114); conditions: small-molecule microarray, higher = more signal;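 further: probe is biotin-labelled aShh protein from a stem cell growth factor screen; measures binding of labelled protein to compounds printed on the slide; score merges feature fluorescence at 667 nm with signal-to-noise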
# [18] = probe aNog binding to arrayed compounds – biochemical, biotinylated probe, 635/667 nm fluorescence, primary screen (AID 1115); conditions: small-molecule microarray, higher = more signal;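 further: probe is biotinylated aNog protein used at 0.15 µg/mL for 1 h at 4 C; z-score combines 667 nm fluorescence of each spot with its signal to noise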
# [19] = biological target: Torsin-1A-interacting protein 1 (Homo sapiens) (UniProt Q5JTV8); test: compound microarray binding of lysate hLAP1 – cell lysate, small-molecule microarray, COS7 lysate, 635/667 nm fluorescence, primary screen (AID 1116); conditions: 635 nm fluorescence, higher = more signal
# [20] = biological target: Alpha-bungarotoxin (Bungarus multicinctus) (UniProt P60615); test: compounds binding labelled alpha-BTX control protein – biochemical, small-molecule microarray, Alexa647 label, 635/667 nm fluorescence, artefact control for SMM control protein annotation, profiling panel (AID 1117); conditions: alpha-BTX-A647 binding fluorescence, higher = more signal
# Sequence of Alpha-bungarotoxin (Bungarus multicinctus) (P60615 whole entry, looked up): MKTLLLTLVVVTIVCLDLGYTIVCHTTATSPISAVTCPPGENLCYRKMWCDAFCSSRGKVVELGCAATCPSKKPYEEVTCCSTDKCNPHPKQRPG
# Sequence of Torsin-1A-interacting protein 1 (Homo sapiens) (Q5JTV8 whole entry, looked up): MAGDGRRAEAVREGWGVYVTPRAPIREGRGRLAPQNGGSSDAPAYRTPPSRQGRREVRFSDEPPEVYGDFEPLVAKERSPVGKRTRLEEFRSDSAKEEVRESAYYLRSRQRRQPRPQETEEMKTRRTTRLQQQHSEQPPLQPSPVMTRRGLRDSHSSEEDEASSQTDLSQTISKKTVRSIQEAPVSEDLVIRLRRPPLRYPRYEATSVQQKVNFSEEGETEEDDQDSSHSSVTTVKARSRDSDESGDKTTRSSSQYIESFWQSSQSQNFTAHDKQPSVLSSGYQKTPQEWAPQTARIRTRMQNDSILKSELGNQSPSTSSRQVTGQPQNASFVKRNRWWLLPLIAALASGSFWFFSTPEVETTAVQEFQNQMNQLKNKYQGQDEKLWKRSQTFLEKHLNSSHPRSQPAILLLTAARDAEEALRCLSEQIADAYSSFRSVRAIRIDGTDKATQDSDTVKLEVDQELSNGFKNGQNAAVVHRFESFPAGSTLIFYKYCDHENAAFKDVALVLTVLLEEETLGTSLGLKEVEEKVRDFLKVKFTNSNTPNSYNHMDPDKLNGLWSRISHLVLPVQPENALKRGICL
# Sequence of Epidermal growth factor receptor (Homo sapiens) (P00533 whole entry, looked up): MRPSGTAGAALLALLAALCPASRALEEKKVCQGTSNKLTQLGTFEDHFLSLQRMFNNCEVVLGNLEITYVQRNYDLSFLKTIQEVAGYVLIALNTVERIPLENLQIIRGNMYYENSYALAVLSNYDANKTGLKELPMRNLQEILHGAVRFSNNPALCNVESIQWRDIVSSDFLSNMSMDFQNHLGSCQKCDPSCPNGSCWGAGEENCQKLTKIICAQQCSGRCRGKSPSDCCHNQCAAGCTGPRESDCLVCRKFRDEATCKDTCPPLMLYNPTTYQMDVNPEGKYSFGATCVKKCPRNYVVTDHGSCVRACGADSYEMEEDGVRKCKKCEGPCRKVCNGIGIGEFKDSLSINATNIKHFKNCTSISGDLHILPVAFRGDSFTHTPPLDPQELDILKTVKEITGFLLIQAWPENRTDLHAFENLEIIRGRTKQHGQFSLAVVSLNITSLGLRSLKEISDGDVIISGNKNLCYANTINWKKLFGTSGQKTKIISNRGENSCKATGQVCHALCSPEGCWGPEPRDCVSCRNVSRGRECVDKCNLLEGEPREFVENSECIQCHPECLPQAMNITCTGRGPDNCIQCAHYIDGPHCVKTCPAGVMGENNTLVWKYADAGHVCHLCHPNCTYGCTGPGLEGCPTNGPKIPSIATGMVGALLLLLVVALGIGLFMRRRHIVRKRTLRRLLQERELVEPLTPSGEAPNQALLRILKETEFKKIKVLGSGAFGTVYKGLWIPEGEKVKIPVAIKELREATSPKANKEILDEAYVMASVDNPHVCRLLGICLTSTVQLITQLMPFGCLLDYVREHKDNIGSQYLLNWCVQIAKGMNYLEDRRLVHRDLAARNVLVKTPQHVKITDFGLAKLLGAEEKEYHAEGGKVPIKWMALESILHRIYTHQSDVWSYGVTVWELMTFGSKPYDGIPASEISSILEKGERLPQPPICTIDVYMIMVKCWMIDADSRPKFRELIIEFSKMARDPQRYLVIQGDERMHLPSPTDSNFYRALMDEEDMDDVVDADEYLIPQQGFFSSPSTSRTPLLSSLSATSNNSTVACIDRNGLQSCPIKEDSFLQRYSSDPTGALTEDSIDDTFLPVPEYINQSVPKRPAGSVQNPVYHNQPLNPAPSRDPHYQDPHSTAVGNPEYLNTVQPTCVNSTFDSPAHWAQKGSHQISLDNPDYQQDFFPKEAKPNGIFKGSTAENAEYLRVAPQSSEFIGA
# Sequence of Dickkopf-related protein 1 (Homo sapiens) (O94907 whole entry, looked up): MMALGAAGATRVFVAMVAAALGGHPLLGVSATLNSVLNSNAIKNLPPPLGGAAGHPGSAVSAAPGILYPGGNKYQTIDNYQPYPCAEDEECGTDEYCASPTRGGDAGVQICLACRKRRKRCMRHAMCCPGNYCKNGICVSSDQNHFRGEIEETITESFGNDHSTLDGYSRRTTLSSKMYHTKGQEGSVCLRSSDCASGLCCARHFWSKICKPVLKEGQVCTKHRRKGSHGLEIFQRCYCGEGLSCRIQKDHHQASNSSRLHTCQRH
# Sequence of Fibroblast growth factor 10 (Homo sapiens) (O15520 whole entry, looked up): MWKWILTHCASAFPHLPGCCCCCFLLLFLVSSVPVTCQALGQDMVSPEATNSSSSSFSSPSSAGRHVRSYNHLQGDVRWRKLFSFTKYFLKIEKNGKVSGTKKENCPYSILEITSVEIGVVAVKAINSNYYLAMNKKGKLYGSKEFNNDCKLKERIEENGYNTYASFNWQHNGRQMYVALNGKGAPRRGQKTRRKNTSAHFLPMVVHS
# Sequence of Left-right determination factor 2 (Homo sapiens) (O00292 whole entry, looked up): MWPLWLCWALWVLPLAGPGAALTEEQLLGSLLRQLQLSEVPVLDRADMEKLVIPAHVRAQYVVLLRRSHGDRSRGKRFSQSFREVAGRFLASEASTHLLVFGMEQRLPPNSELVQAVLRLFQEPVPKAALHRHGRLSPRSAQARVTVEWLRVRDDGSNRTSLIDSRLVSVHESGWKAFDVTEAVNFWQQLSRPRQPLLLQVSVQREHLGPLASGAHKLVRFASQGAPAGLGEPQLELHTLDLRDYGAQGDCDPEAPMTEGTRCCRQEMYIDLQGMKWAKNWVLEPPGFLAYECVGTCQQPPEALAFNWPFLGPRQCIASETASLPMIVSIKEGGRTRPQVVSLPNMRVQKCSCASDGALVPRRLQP
# Sequence of Follistatin-related protein 3 (Homo sapiens) (O95633 whole entry, looked up): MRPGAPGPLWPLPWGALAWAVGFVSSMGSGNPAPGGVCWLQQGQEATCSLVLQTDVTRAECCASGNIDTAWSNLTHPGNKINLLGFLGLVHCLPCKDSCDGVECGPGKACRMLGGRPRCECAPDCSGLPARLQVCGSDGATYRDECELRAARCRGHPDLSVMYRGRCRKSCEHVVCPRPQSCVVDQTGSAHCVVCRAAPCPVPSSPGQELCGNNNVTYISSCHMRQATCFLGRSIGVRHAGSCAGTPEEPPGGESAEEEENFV
SMILES,composite z-score [1],composite z-score [2],composite z-score [3],z-score [4],composite z-score [5],composite z-score [6],composite z-score [7],composite z-score [8],composite z-score [9],composite z-score [10],composite z-score [11],z-score [12],composite z-score [13],composite z-score [14],composite z-score [15],composite z-score [16],composite z-score [17],composite z-score [18],composite z-score [19],composite z-score [20]
O=C1c2ccccc2[C@](Cc2ccccc2I)(C(=O)NCCN2CCOCC2)[C@H](c2ccc(CO)cc2)N1Cc1ccccc1Cl,1.42,0.964,0.732,-0.0587 (inactive),1.15,1.28,0.629,1.25,0.419,0.605,-0.612,-2.64,0.945,1.51,0.0568,0.0215,-0.0011,-0.474,0.896,1.47
CN(C)CCCCCCNC(=O)[C@@H]1C[C@@H]2C(=O)N[C@@H](Cc3ccccc3)C(=O)N2[C@@H]1c1ccc(O)cc1,1.51,0.026,-0.127,-0.926 (inactive),1.06,1.35,1.37,1.44,1.38,1.41,1.13,2.17,1.02,-0.565,-1.14,-0.0425,0.0668,0,1.32,2.47
CO[C@H]1O[C@H](CO)[C@@H](OC(=O)Nc2cccc(F)c2)[C@H](OC(=O)Nc2ccccc2)[C@@H]1OC(=O)Nc1ccccc1,0.931,0.433,0.824,-1.24 (inactive),1.35,1.28,0.397,1.2,-0.259,0.489,1.26,-3.23,0.071,0.471,-0.365,0.0257,0.365,0.883,0.642,0.0941
CC(=O)n1cc(C(O)C2C=CC3C(=O)N(c4ccccc4)C(=O)C3N2Nc2ccc([N+](=O)[O-])cc2)c2ccccc21 (stereo not given),0.894,0.929,1.38,0.138 (inactive),-0.0673,1.28,-0.142,0.38,-0.113,0.783,0.275,-0.0176,-0.712,1.73,0.571,-0.0459,-0.0243,0.576,1.87,1.7
Cc1ccc(S[C@]2(C(=O)NCCCN(C)C)CC(=O)N(Cc3cc(C(F)(F)F)cc(C(F)(F)F)c3)[C@@H]2c2ccc(CO)cc2I)cc1,-0.0355,0.703,0.879,-0.0675 (inactive),-0.833,-2.21,-1.18,-1.71,-1.53,0.835,-0.0139,-2.1,-0.664,0.325,0.764,0.299,0.242,1.73,0.215,0.0119
COc1cc2c(cc1O)C(c1cccs1)N(C)CC2 (stereo not given),0.0826,-0.287,0.0135,0.153 (inactive),-0.654,-0.995,0.0174,-0.558,-0.332,0.0723,-1.61,0.159,-0.496,-0.705,0.423,-0.126,-0.2,-0.215,-0.205,-0.759
CCOC(=O)C[C@H]1[C@H](OC(=O)c2cc3ccccc3oc2=O)[C@@H](NC(=O)c2ccccc2)c2cc(OCCCO)ccc2N1C(=O)c1ccc2ccccc2n1,0.485,-0.128,-0.446,0.0189 (inactive),0.72,0.228,0.536,1.11,0.425,0.344,0.55,-0.765,0.782,0.183,-0.505,-0.0758,-0.237,-0.242,0.79,0.137
C=CCN1C(=O)[C@@]2(CC=C)N=C(c3ccc(OCCCO)cc3)O[C@H]2c2ccccc21,1.66,0.801,1.08,-1.63 (inactive),1.45,1.32,0.734,1.41,1.14,1.2,1.41,-2.48,0.984,3.11,0.0457,0.026,-0.0886,0.808,1.62,0.951
O=C1C[C@@](C(=O)NCCN2CCOCC2)(c2ccc([N+](=O)[O-])cc2)[C@@H](c2ccc(CO)cc2I)N1CC12CC3CC(CC(C3)C1)C2,1.29,-0.174,0.283,-3.38 (inactive),1.33,1.3,0.545,1.03,0.324,-0.0038,1.45,-3.49,0.462,0.76,-0.581,-0.034,-0.0146,-0.388,1.17,1.48
C=CC(=C)[C@H]1Oc2ccccc2S(=O)(=O)N2CCC[C@@H]12,-0.0608,-0.144,-0.0159,-0.629 (inactive),-0.249,-0.486,0.0976,-0.0111,0.317,1.07,-1.24,-3.25,0.0569,-0.523,-0.536,-0.138,-0.0211,-0.353,-0.448,0.279
CCOC(=O)C[C@H]1[C@H](OC(=O)c2ccc(-c3ccccc3)cc2)[C@@H](NC(=O)Cc2ccc(OC)cc2)c2cc(OCCCO)ccc2N1C(=O)c1ccccc1,-0.168,0.18,0.294,0.122 (inactive),0.219,-0.454,-0.165,-0.0876,-0.384,0.407,0.269,-0.898,-0.458,0.211,0.0935,-0.0643,-0.17,-0.306,0.294,0.582
